Here are results for 7 compounds from PubChem BioAssay AID504445 (The Scripps Research Institute Molecular Screening Center, 2011).

The other results are listed elsewhere or left out. Values without a mark were called inactive. Calls of active or inactive are those of the source.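 The calls were made as follows: active = mean inhibition over triplicate wells above a set limit taken from the primary lipase screen (cut at about 34% in these data); inactive = the rest.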

Diacylglycerol lipase-beta (Homo sapiens), sequence (Q8NCG7 whole entry, looked up): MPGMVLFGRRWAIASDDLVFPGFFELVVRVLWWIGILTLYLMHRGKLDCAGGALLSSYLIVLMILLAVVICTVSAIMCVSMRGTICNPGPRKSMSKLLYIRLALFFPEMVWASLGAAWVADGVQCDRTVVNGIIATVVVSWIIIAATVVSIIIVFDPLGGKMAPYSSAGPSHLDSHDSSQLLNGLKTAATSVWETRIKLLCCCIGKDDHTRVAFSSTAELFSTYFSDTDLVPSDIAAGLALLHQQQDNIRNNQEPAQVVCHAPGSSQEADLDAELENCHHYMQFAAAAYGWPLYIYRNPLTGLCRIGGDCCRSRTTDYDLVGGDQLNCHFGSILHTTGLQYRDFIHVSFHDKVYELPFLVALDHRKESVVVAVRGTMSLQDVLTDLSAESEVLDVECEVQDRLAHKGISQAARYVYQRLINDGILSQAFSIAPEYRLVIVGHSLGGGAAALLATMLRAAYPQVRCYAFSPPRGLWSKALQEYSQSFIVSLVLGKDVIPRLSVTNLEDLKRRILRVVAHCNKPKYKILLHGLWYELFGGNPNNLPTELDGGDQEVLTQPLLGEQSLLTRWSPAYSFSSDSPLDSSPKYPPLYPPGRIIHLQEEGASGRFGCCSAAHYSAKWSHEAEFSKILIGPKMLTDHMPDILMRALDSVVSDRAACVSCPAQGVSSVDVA

This assay concerns the target Diacylglycerol lipase-beta (Homo sapiens) (UniProt Q8NCG7). In words: DAGLB lipase inhibitors, retest, confirmation, biochemical, fluorescence, HEK293T membranes (AID 504445).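 Also: 0% = DAGLB with DMSO and 100% = wells lacking DAGLB enzyme.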 As to conditions: HEK293T DAGLB membrane lysate, EnzChek fluorogenic substrate; at 5.17 µM; active compounds read high.
As a reminder, the inhibition is the drop in the measured response relative to a control, in per cent. Turning to `Cc1ccc(/C=N/NC(=O)C(NC(=O)c2ccccc2)c2n[nH]c(=O)c3ccccc23)cc1` (configuration not stated), the inhibition was 27.9%.

In the case of `Cc1ccc(S(=O)(=O)/N=C2\C=C(NS(=O)(=O)c3ccc(C)cc3)C(=O)c3ccccc32)cc1`, the inhibition was 18.2%. On to `O=C(NNc1c2ccccc2nc2ccccc12)c1cc2ccccc2cc1O`, for which the inhibition was 63.4% (active). The result for `COc1ccc(Br)cc1/C=N/Nc1ccc(S(=O)(=O)Nc2ccccc2C(=O)O)cc1[N+](=O)[O-]` reads 27.4%; that for `O=C(Oc1cccc(N2C(=O)C3C4c5ccccc5C(c5ccccc54)C3C2=O)c1)c1ccco1` (configuration not stated), 31.9%; that for `Cc1oc2cc([N+](=O)[O-])c(O)c([N+](=O)[O-])c2c1C(=O)c1ccc(Br)cc1`, 49.9% (active). With `COc1cccc(/C=N/Nc2ccc(S(=O)(=O)Nc3ccccc3C(=O)O)cc2[N+](=O)[O-])c1O`, the inhibition is 49.7% (active).
